The assay relates to Vero E6 infected with SARS-CoV-2. The assay is described as follows: inhibition of SARS-CoV-2 cytopathic effect; higher = more antiviral protection, active = above 15. The note with it: 48 h.

Values without a mark were called inactive.

In the case of `C[C@H]1[C@H](OC(=O)CCC(=O)O)O[C@@H]2O[C@@]3(C)CC[C@H]4[C@H](C)CC[C@@H]1[C@@]24OO3` [artesunate], the “inhibition of SARS-CoV-2 cytopathic effect” value (shortened to “inhibition”) (1 nM) was -1.31%; the “inhibition” value (8.33 nM) was -0.87%; the “inhibition” value (100 nM) was 1.57%; the “inhibition” value (833.33 nM) is -1.37%; the “inhibition” value (10000 nM) was -11.7%.
`CCn1c2ccccc2c2cc(Nc3ccnc(NCCCN4CCOCC4)n3)ccc21`: the “inhibition” value is -2.13% (1 nM); -1.13% (8.33 nM); 0.05% (100 nM); -0.2% (833.33 nM); 69.3% (active) (10000 nM).
For the molecule `CCN1CCC[C@H]1CNC(=O)c1c(OC)ccc(Br)c1OC` [remoxipride], the “inhibition” value (1 nM) is -2.39%; the “inhibition” value (8.33 nM) is 2.05%; the “inhibition” value (100 nM) was 0.28%; the “inhibition” value (833.33 nM) was 0.51%; the “inhibition” value (10000 nM) is -1.54%.
Taken in the same sequence, the figures for `COc1ccc(Cc2nccc3cc(OC)c(OC)cc23)cc1OC` [papaverine] were -0.41%, 0.26%, -3.04%, -2.94% and -1.53%.
In the same order, the values of `CC(=O)O[C@H]1C[C@@H]2CC[C@@H]3[C@H](CC[C@@]4(C)[C@H]3C[C@H](N3CC[N+](C)(C)CC3)[C@@H]4OC(C)=O)[C@@]2(C)C[C@@H]1N1CC[N+](C)(C)CC1` [pipecuronium] are -1.2%, -0.41%, -0.11%, -1.81% and -1.58%.
In the same order, the values of `CCOc1ccccc1C(N)=O` [ethenzamide] are 5.35%, 3.1%, 2.44%, 2.62% and 4.34%.

Source of the values: the supplement of paper PMC13380429.
